Screening data (PubChem)
A selection: hits, their analogues and other compounds. The true share with any hit is near 11%.
HCV inhibitor: qHTS Assay for Inhibitors of Hepatitis C Virus (HCV). Potency, µM (top dose mostly 41.8 µM), inactives show top-dose activity change, negative = inhibition, most hits filed as inhibitors. Huh7.5.1 HCVcc-Cre infection, luciferase reporter, 44 h. 3.4% of 340,000 active
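Cells (1,000/well) were plated 4 h before compound, then infected with HCVcc-Cre virus (~0.5 moi). After 44 h further culture, infection was read as luciferase luminescence following a 15 min substrate incubation at room temperature.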
AmpC no deterg: qHTS Inhibitors of AmpC Beta-Lactamase (assay without detergent); P00811; AmpC nitrocefin hydrolysis, absorbance 480 nm, 0.0001% Triton; AID 485341, 2010; Potency, µM (highest dose often 57.1 µM), for inactives: at the highest dose activity change, negative = inhibition, usual class: inhibitors; 0.52% of 330,000 active;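 also: plate controls were no compound for no effect and no enzyme for full effect; nearly all actives have a fitted effect of over 20% in size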
Target sequence (P00811 whole entry, looked up): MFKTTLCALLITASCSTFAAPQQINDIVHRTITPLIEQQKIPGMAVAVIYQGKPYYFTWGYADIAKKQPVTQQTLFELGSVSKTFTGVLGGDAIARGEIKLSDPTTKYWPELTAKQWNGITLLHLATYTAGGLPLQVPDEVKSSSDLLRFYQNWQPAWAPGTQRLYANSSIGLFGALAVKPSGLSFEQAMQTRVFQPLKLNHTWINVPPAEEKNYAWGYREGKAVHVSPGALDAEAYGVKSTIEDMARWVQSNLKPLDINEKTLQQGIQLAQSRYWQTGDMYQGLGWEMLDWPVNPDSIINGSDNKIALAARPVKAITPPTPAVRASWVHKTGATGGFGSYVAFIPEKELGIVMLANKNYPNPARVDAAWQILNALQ
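20 mM phosphate pH 7.0 + 0.01% (detergent screen) or 0.0001% Triton X-100; 5.3 nM AmpC reagent; cpd preinc 15 min RT; nitrocefin (800 uM stock) to start; A480 q20 s × 4 min; Activity was normalised to no-enzyme and no-compound control wells.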
AMA1-RON2 inh: qHTS for Inhibitors of AMA1-RON; Towards Development of Antimalarial Drug Lead: Primary Screen; 0.2% of 360,000 active; Potency, µM (doses to about 58.2 µM), for the others: at the highest dose activity change, negative = inhibition, hits mostly inhibitors; AlphaScreen AMA1-biotinylated RON2 peptide binding; AID 720542, 2013;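 also: 0% = vehicle wells and -100% = peptide control; nearly all actives have a fitted effect of over 45% in size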
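AMA1 (3D7) with his tag at 25 nM final met compounds first, then biotinylated RON2 peptide at 25 nM; detection used donor plus acceptor beads, 10 µg/mL apiece, read by AlphaScreen after 30 min at room temperature.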
AmpC inh detg: qHTS Inhibitors of AmpC Beta-Lactamase (assay with detergent); 0.041% of 370,000 active; AmpC hydrolysis of nitrocefin, absorbance 480 nm, 0.01% Triton; P00811; Potency, µM (highest dose often 114 µM), for the others: top-dose activity change, negative = inhibition, actives largely listed as inhibitors; AID 485294, 2010;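 also: 0% = no-compound wells and -100% = no-enzyme wells; nearly all actives have a fitted effect of over 25% in size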
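AmpC (5.3 nM in the dispensed reagent) in 20 mM phosphate pH 7.0 with 0.01% (detergent screen) or 0.0001% Triton X-100 was preincubated with compounds for 15 min at room temperature. Nitrocefin was then added from an 800 uM solution, and hydrolysis was followed at 480 nm.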
Pf growth 96h: Primary qHTS for delayed death inhibitors of the malarial parasite plastid, 96 hour incubation. P. falciparum luciferase reporter growth, 96 h. 6.9% of 320,000 active. Potency, µM (highest dose often 28.7 µM), for the others: at the top dose activity change, negative = inhibition, hits mostly inhibitors
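Compounds incubated with erythrocytes infected by luciferase-expressing P. falciparum (2% hematocrit, 0.05% parasitemia final) for 96 hours, 37 C in 5% CO2. Growth inhibition scored as decreased luciferase luminescence.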
Pf growth 48h: Primary qHTS for delayed death inhibitors of the malarial parasite plastid, 48 hour incubation | P. falciparum luciferase growth in erythrocytes, 48 h | Potency, µM (doses to about 28.7 µM), inactives show at the highest dose activity change, negative = inhibition, most hits filed as inhibitors | 5.9% of 310,000 active | AID 504832, 2011
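Here the parasites carry a stable luciferase gene and grow inside erythrocytes in Albumax-based RPMI medium with compound for one erythrocytic cycle. Activity is scored as loss of luminescent signal.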
* marks the source's active call; other numbers are inactive results; ? = inconclusive; / = no result shown; [ ] = remark or other dose. Calls follow the shape of the dose curve; as a rule, active = well fitted curve in the direction sought with a large enough effect; inconclusive = small, poorly fitted or top-dose-only effect, or another doubt; inactive = no such curve, though single readings can be large; an effect the other way counts as inactive or inconclusive. Unless noted, % is scaled to controls: 0 for no effect and ±100 for the full control effect; potency is read from the fitted curve at half-maximal effect.

SMILES	HCV inhibitor	AmpC no deterg	AMA1-RON2 inh	AmpC inh detg	Pf growth 96h	Pf growth 48h
CCOCCCNC(=O)c1[nH]c2cc(C)ccc2c1Sc1ccc(Cl)cc1	/	/	/	8%	/	/
COc1ccc(Cn2c(=O)[nH]c3cc(C(=O)N4CCN(c5ccc(C(C)=O)cc5)CC4)ccc3c2=O)cc1	-15%	0%	-3%	?	12µM*	-20%
O=C(NCc1cccs1)C1CC(c2ccc(Cl)cc2)=NO1 (centres undefined)	-10%	-13%	6%	0%	31%	26%
N#C/C(=C\c1ccc(Sc2ccccc2)o1)c1nc2ccccc2[nH]1	?	-31%	25%	-4%	1µM*	?
COc1ccc(C(=O)Nc2ccc(C(=O)OCC(=O)c3cccc4ccccc34)cc2)cc1	-8%	5%	16%	0%	13µM*	?
COc1cccc(NC(=O)CN(C)C(=O)CC(C)c2ccccc2)c1 (centres undefined)	-5%	3%	0%	-2%	?	-2%
N#CC1(NC(=O)Cn2ncc(Cl)c(Cl)c2=O)CCCCC1	4.5µM*	25µM*	2%	-13%	4%	3%
COC(CNC(=O)c1ccc2nc(-c3ccccc3)c(-c3ccccc3)nc2c1)OC	10µM*	179%	1%	1%	?	-28%
NCC[C@H](O)C(=O)N[C@@H]1C[C@H](N)[C@@H](O[C@H]2O[C@H](CN)CC[C@H]2N)[C@H](O)[C@H]1O[C@H]1O[C@H](CO)[C@@H](O)[C@H](N)[C@H]1O	/	/	/	/	-17%	-5%
CN(C)CCCN(C(=O)c1ccc(S(=O)(=O)N2CCCCC2)cc1)c1nc2cc3c(cc2s1)OCO3	?	164%	-16%	-2%	-6%	12µM*
COC(=O)c1cc(Nc2nc3ccccc3nc2NS(=O)(=O)c2ccc(C)cc2)ccc1Cl	/	/	/	8%	/	/
NC(=O)c1ccc(N2CCN(c3ccc(O)cc3)CC2)c([N+](=O)[O-])c1	?	-21%	-16%	-7%	1.7µM*	?
COc1ccccc1OCC(=O)NCCS(=O)(=O)N1CCN(c2ccccc2OC)CC1	/	/	/	16%	/	/
Cc1ccc(NS(=O)(=O)c2cccc(C(=O)NCC(c3ccco3)N3CCCCC3)c2)cc1 (centres undefined)	/	-11%	3%	-5%	12µM*	?
CCOc1ccc(CNC(=O)C2Cc3cc(S(=O)(=O)N4CCCCC4)ccc3N2C(C)=O)cc1 (centres undefined)	-12%	-4%	7%	-13%	10µM*	-20%
Cc1ccc(Nc2c(-c3ccc(C)o3)nc3cnccn23)cc1	-25%	3%	0%	-16%	0.74µM*	/
COc1cc2cc(CN(CCN3CCCC3)C(=O)Nc3ccc(F)cc3)c(=O)[nH]c2cc1OC	-34%	44%	1%	-14%	-10%	9.3µM*
CN(CC(=O)Nc1cccc(F)c1)C(=O)c1cc(-c2ccccc2)nc2ccccc12	?	-31%	-7%	?	?	?
C=C(C)Cc1c(C)nc(-c2ccccc2)[nH]c1=O	17%	-16%	-1%	?	/	?
Cc1ccc(SCCNC(=O)c2ccc(C)c(S(=O)(=O)Nc3cccc(C)c3)c2)cc1	-19%	-23%	11%	1%	?	?
CCCCSc1cnn(-c2ccccc2)c(=O)c1SCCCC	?	-44%	23%	-5%	12µM*	12µM*
O=C(CC1C(=O)N(c2ccccc2)C(=O)N1CCC1=CCCCC1)Nc1ccc(F)cc1 (centres undefined)	/	/	/	1%	/	/
CCCCCCCn1c2c(c(=N)c3c1CCC3)CCCC2	4.5µM*	26%	-4%	0%	6%	0.29µM*
O=C(NCC(c1ccco1)N1CCCC1)c1cccc(S(=O)(=O)Nc2ccc(Br)cc2)c1 (centres undefined)	-17%	41%	55%	3%	?	?
Cc1ccc2nc(NCc3ccccc3)c3nncn3c2c1	/	/	/	25%	/	/
SMILES	HCV inhibitor	AmpC no deterg	AMA1-RON2 inh	AmpC inh detg	Pf growth 96h	Pf growth 48h
CCOc1ccc(-c2cc3c(=O)n(CC(=O)NCc4ccccc4)ccn3n2)cc1	/	/	/	-1%	/	/
O=C(Cc1ccccc1)NC(C(=O)O)C(O)c1ccc([N+](=O)[O-])cc1 (centres undefined)	9%	-24%	5%	-1%	10µM*	23%
COC(=O)c1ccccc1NC(=O)c1ccccc1OC	11µM*	-27%	24%	-12%	6%	9%
Cc1ccc(NC2CCCN(C(=O)c3ccccn3)C2)cc1C (centres undefined)	-2%	-10%	-3%	-12%	13µM*	2%
COc1cccc(Nc2nc(N)c([N+](=O)[O-])c(N3CCOCC3)n2)c1	-11%	-38%	-3%	-8%	15µM*	?
COc1ccc(-c2nnc(SCC(=O)Nc3ccc(C)c(C)c3)s2)cc1	/	/	/	2%	/	/
O=C(CN(Cc1ccc(F)cc1)C(=O)CCC(=O)Nc1nccs1)NCc1ccc(F)cc1	-3%	45%	-9%	?	16%	-18%
CCOC(=O)C1CCCN(C(=O)CCS(=O)(=O)c2cc3c(cc2Cl)NC(=O)CO3)C1 (centres undefined)	/	/	/	-3%	/	/
O=C(c1cn(Cc2ccccc2)nc1-c1ccc(Cl)cc1)N1CCN(c2ccccn2)CC1	?	70%	-16%	4%	9.3µM*	13µM*
CSc1ncc(C(=O)NCc2cccc(C)c2)c(-c2ccccc2)n1	/	/	/	15%	/	/
CCC(CO)Oc1cc(NCc2ccccn2)c2ncn(C(C)C)c2c1 (centres undefined)	7%	37%	67%	/	/	/
CC(C)(C)n1nnnc1CN(Cc1cccnc1)Cc1ccccc1Cl	8%	56%	-11%	-12%	/	15µM*
